Most compounds without a hit are left out; they make up all but 2% or so of the library.
LGR2 antag – inhibitors of bursicon-induced Drosophila LGR2 receptor cAMP signaling; inhibition, % at 9.99 µM; actives 0.35% (n = 380,000); AID 720647; HEK293 LGR2, CRE-luciferase, bursicon-stimulated, 4 h;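 active = drop in luminescence signal, shown as inhibition above about 50% in the replicate tests, limit read from the data, passing the limit was not always enough; inconclusive = probably only some replicates passing the limit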;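 also: agonist challenge used bursicon conditioned medium at about half maximal strength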
CF NFkB block – cystic fibrosis NF-kB activation inhibition. KKLEB NF-kB-GFP reporter, PAF-induced, GFP fluorescence overnight. inhibition, % at 5 µM. actives 0.86% (n = 360,000). AID 588850;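 active = at least 50% inhibition at 5 µM, scaled per plate between neutral and stimulator controls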;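 also: PAF is a Pseudomonas aeruginosa culture filtrate used as stimulus; plate controls were PAF-stimulated DMSO wells for no effect and unstimulated DMSO wells for full effect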
Shn3 inh set2 – Schnurri-3 reporter inhibition in Clone20 osteoblasts; Clone20 osteoblast Shn3 3'UTR firefly luciferase, 24 h; inhibition, % at 12.5 µM; actives 0.52% (n = 360,000); AID 588674;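 active = mean inhibition of at least 75% with every replicate also reaching 75%; inconclusive = mean inhibition at least 75% but some replicate below; inactive = mean inhibition below 75%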;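 also: 0% = median of neutral control wells and 100% = pilot-screen positive control compound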
EWS-Fli inh – inhibitors of EWS/Fli oncoprotein transcriptional activity; A673 NR0B1-luciferase reporter, viability-normalised; inhibition, % at 12.6 µM; actives 0.67% (n = 350,000); AID 651661;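 active = mean inhibition of at least 50% after viability correction, with every replicate also passing that limit; inconclusive = mean reaches 50% but only one of two replicates passes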;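 also: firefly luciferase signal divided by Alamar Blue viability fluorescence both relative to DMSO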
KKLEB cytotox – CF airway cell cytotoxicity counter-screen; KKLEB CF airway cells viability, ATPlite luminescence, overnight; hits give low values; cells stimulated with P. aeruginosa culture filtrate; actives 0.36% (n = 360,000); AID 602141; activity change (cytotoxicity), % at 5 µM;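 active = corrected activity change at or below -50% at 5 µM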
PAX8 reporter – inhibitors of PAX8 transcriptional activity in RMG-I cells. actives 1.2% (n = 360,000). RMG-I TPO-luciferase reporter, SteadyGlo, 24 h. inhibition, % at 12.6 µM;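 active = mean replicate inhibition at least 60% with every replicate also reaching 60%; inconclusive = only one of the two criteria is met; inactive = mean below 60% and not all replicates reaching 60%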;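 also: luciferase light reporting Pax8 driven TPO promoter activity; plate controls were median of neutral control wells for no effect and mitoxantrone controls for full effect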
* = called active by the depositor; ? = inconclusive; . = no result shown; ! = not active in a repeat.

SMILES	LGR2 antag	CF NFkB block	Shn3 inh set2	EWS-Fli inh	KKLEB cytotox	PAX8 reporter
Cc1nc(Nc2nc(-c3ccccc3)cc(=O)[nH]2)nc2ccccc12	62.6*	-154.0	-20.4	.	-0.4	.
C[C@@H]1CN([C@@H](C)CO)C(=O)c2cccc(NC(=O)Nc3ccc(C(F)(F)F)cc3)c2O[C@H]1CN(C)C(=O)Nc1ccccc1	-16.0	.	.	1.5	.	-5.6
O=C(CNC(=O)c1cccc(F)c1)N/N=C/c1cc(Br)ccc1OC(=O)/C=C/c1ccco1	-1.0	8.1	86.9*	16.1	-1.1	9.4
Cc1ccc(C(=O)Nc2ccc3c(c2)OCCO3)cc1	66.5*	-5.5	32.1	69.0*	-17.5	49.6
Cc1ccc(C#CC[N+]2(CC#Cc3ccc(C)cc3)CCCCC2)cc1	22.6	35.3	76.2	32.8	-23.7	68.9*
N#Cc1cccc(-c2ccc([C@H]3[C@@H](CO)N4CCCCN(C(=O)Nc5ccccc5)C[C@@H]34)cc2)c1	9.9	.	.	9.9	.	-15.0
Cc1ccccc1Oc1cc(-n2ncc(Cl)c(Cl)c2=O)ncn1	101.4*	96.5*	95.9*	41.7	-100.5*	-19.7
CCC(C)N1CCN(C(=O)C2CCN(S(=O)(=O)c3c(C)noc3/C=C/c3ccco3)CC2)CC1 (stereo unspecified)	-10.8	-5.8	-14.3	8.1	8.9	70.4*
Cc1ccc(S(=O)(=O)Nc2ccc3c(c2)C(=O)N([C@@H](C)CO)C[C@@H](C)[C@@H](CN(C)Cc2ccc(Cl)c(Cl)c2)O3)cc1	19.7	.	.	13.8	.	.
Cc1ccc(S(=O)(=O)Nc2ccc3c(c2)C(=O)N([C@H](C)CO)C[C@H](C)[C@@H](CN(C)C(=O)Nc2c(C)noc2C)O3)cc1	-2.4	.	.	-0.7	.	1.5
CCOc1ccc(C(NC(=O)CC)c2c(O)ccc3ccccc23)cc1 (stereo unspecified)	2.2	11.1	-7.6	13.9	-5.8	22.6
Nc1nc(-c2ccc(F)cc2)cc(C(F)(F)F)n1	.	22.7	-2.6	.	-15.1	-4.5
Fc1ccccc1-c1ccc(/C=N/Nc2nc3ccccc3[nH]2)o1	-75.1	-7.8	-60.4	-13.0	-55.2*	-79.4
CCn1c(C)nc2cc(C(=O)N/N=C/c3ccccc3)ccc21	-75.0	-3.7	-79.5	-99.6	11.2	-104.9
O=C(c1ccc(-c2nc3ccccc3s2)s1)N1CCOCC1	76.4*	.	.	76.8*	.	66.3*
Cc1cc(C)nc(N/N=C/c2cccc3ccccc23)n1	-31.3	23.3	-15.3	-39.1	1.1	82.2*
Cc1ccnc(NC(c2ccccc2)c2ccc3cccnc3c2O)c1 (stereo unspecified)	8.7	-5.0	38.7	22.4	-25.7	50.5
Cc1ccc(S(=O)(=O)N(C)C[C@@H]2OCCCC[C@H](C)Oc3ccc(NS(=O)(=O)c4ccc(Cl)cc4)cc3C(=O)N([C@H](C)CO)C[C@@H]2C)cc1	32.8	.	.	19.1	.	73.9*
COc1ccccc1N(C(=O)CCl)c1cn(C(C)=O)c2ccccc12	47.5	88.7*	47.7	28.4	-102.4*	114.3*
O=S(=O)(c1ccccc1F)N1CCCCN2[C@@H](CO)[C@@H](c3ccc(-c4cccnc4)cc3)[C@@H]2C1	-7.0	.	.	.	.	-7.1
COc1cccc(S(=O)(=O)N[C@@H]2CC[C@H](CCn3cc(-c4ccccc4)nn3)O[C@@H]2CO)c1	-44.0	.	.	52.7*	.	12.2
C=CCNC(=S)N/N=C/c1cn(-c2ccccc2)nc1-c1ccc(OC)cc1	.	53.2*	-12.3	-5.7	-52.8*	29.4
C[C@H](CO)N1C[C@H](C)[C@@H](CN(C)Cc2ccccn2)Oc2ncc(C#CCN(C)C)cc2C1=O	-15.6	.	.	-7.2	.	.
CCC(=O)N1[C@@H]2c3ccc(-c4ccccc4F)c(=O)n3C[C@@H]2[C@@H](CO)[C@@H]1C(=O)NCCCN(C)C	-5.7	.	.	-7.9	.	1.2
COc1ccc(NC(=O)Nc2cccc3c2O[C@@H](CN(C)S(=O)(=O)c2cn(C)cn2)[C@H](C)CN([C@H](C)CO)C3=O)cc1	10.5	.	.	7.0	.	.
SMILES	LGR2 antag	CF NFkB block	Shn3 inh set2	EWS-Fli inh	KKLEB cytotox	PAX8 reporter
N#C[C@@H]1[C@@H](c2ccc(C#Cc3ccc(F)cc3)cc2)[C@H](CO)N1C(=O)C1CCCC1	-13.9	.	.	4.8	.	34.1
CC(Sc1ncnc2ccccc12)C(=O)Nc1ccc2c(c1)OCCO2 (stereo unspecified)	-7.8	13.2	29.3	.	0.4	63.1*
CCCCCCCCCCCCCCCC[n+]1ccccc1	61.2*!	61.9*	96.8*	59.9*	-50.2*!	94.6*
O=C(c1ccccc1F)N1CC(=O)N2[C@H](CO)[C@H](c3ccc(-c4ccc(F)cc4)cc3)[C@H]2C1	-8.6	.	.	-6.7	.	-8.7
COc1cccc(N2CCN(C(=O)c3ccc(CS(=O)c4ccccc4C)o3)CC2)c1 (stereo unspecified)	-1.9	24.5	24.0	58.5*	-13.1	?
CCCC(=O)Nc1ccc2c(c1)C(=O)N(C)[C@H]1CC[C@@H](CC(=O)N3CCc4ccccc4C3)O[C@H]1CO2	4.6	.	.	2.2	.	10.8
CCOC(=O)C1CCN(C(=O)c2ccc(OCC(=O)Nc3cccc(C(F)(F)F)c3)c(OC)c2)CC1	25.8	17.9	89.3*	5.1	-2.5	30.7
CC(C)(C)c1ccc(C(=O)NCCN2CCOCC2)cc1	-7.5	4.6	-5.8	-13.4	-2.8	-2.2
CCCc1nc([N+](=O)[O-])c(S(=O)(=O)c2ccccc2)n1CC(C)C	13.4	55.0*	90.8*	-24.2	-16.3	86.0*
C[C@@H]1CN([C@H](C)CO)C(=O)c2cc(N(C)C)ccc2O[C@@H]1CN(C)Cc1ccc2c(c1)OCO2	5.9	.	.	-2.8	.	3.1
CCOc1ccc(-n2c(-c3ccccc3)c[n+]3c2CCC3)cc1	3.3	6.4	84.4*	30.5	-9.0	82.3*
CCCc1nc(SCC(=O)Nc2ccccc2)c2c(=O)n(C)c(=O)n(C)c2n1	20.0	19.7	-36.9	-9.8	-12.9	-1.8
Cc1ccc(S(=O)(=O)N(C)C[C@@H]2OCCCC[C@@H](C)Oc3ccc(NS(=O)(=O)c4cn(C)cn4)cc3C(=O)N([C@H](C)CO)C[C@@H]2C)cc1	-0.8	.	.	-3.1	.	-12.7
O=C1N/C(=C/c2ccc(N3CCOCC3)o2)C(=O)N1c1cccc(Cl)c1	-7.8	66.9*	96.3*	39.9	-12.8	4.0
Cc1ccc(-c2[nH]c3ccccc3c2SCCNC(=O)c2ccc(S(=O)(=O)N3CCOCC3)cc2)cc1	13.6	18.5	57.4	33.2	-7.7	61.6*
COc1ccc(-c2sc3ccc(N4CCOCC4)cc3c2C#CCCO)cc1	28.1	4.0	-11.4	13.1	-1.8	65.1*
C/C=C/c1ccc([C@@H]2[C@H](CO)N(C(=O)CC)C23CN(S(=O)(=O)CC)C3)cc1	4.1	.	.	-3.4	.	2.3
CCCC(=O)NC(c1ccc(C(C)C)cc1)c1ccc2cccnc2c1O (stereo unspecified)	22.5	-6.4	90.9*	44.6	-4.9	95.3*
